Our source for the Potency, outcome and max activation values is PubChem BioAssay (Tox21).

Assay [1] is described as follows: Human pregnane X receptor (PXR) small molecule agonists, qHTS cell viability counter screen (AID 1346977). Further: nearly all actives have a fitted effect of over 50% in size. Put shortly:
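Viability counter screen: CellTiter-Fluor signal in PXR-Luc HepG2 cells, 24hr compound exposure, 37C, 5% CO2.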
On the technique in general: In qHTS, concentration-response curves come from the screen itself.

A short description of assay [2]: Caspase-3/7 induction in HepG2 cells by small molecules, qHTS assay (AID 1346978). Further: nearly all actives have a fitted effect of over 15% in size. The essentials:
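Wild-type HepG2 cells, 2,000/well, settled 5 hr at 37 C and 5% CO2, then compound-treated for 17 hr; caspase-3/7 activity read by luminescent Caspase-Glo 3/7 after 30 min at room temperature.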

Assay [3] in a line: Caspase-3/7 induction in CHO-K1 cells by small molecules, qHTS cell viability counter screen (AID 1346979). Further: nearly all actives have a fitted effect of over 35% in size. Put shortly: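 Viability readout by fluorescence (CellTiter-Fluor) on wild-type CHO-K1 cells exposed for 16hr at 37C and 5% CO2 to compounds delivered in DMSO; reagent incubated 1hr before reading.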
Assay [4] can be described thus: Caspase-3/7 induction in CHO-K1 cells by small molecules, qHTS assay (AID 1346980). Further: nearly all actives have a fitted effect of over 15% in size. The essentials:
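Wild-type CHO-K1 cells exposed to compounds for 17hr at 37 C, 5% CO2. Caspase-3/7 activity then measured by Caspase-Glo 3/7 luminescence after 30min at room temperature.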

Assay [5] has as its target Nuclear receptor subfamily 1 group I member 2 (Rattus norvegicus) (UniProt Q9R1A7). Put plainly: Rat pregnane X receptor (rPXR) activation by small molecules, qHTS assay (AID 1346983). Further: nearly all actives have a fitted effect of over 20% in size. Further: potency means the concentration at half of the fitted maximal effect. Conditions: rPXR luciferase reporter cells, One-Glo luminescence, 24 h; max activation: stronger effect = higher value. The essentials: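 Cell-based rPXR activation assay: rPXR cells, 2,000 per well, rested 5hr at 37 C, then exposed to compounds in DMSO for 24 hr at 37 C. Luciferase activity read by One-Glo luminescence after 30 min at room temperature.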

In assay [6] the target is Nuclear receptor subfamily 1 group I member 2 (Homo sapiens) (UniProt O75469). Put plainly: CYP3A4 induction through human pregnane X receptor (PXR) by small molecules, qHTS assay (AID 1346984). Further: nearly all actives have a fitted effect of over 40% in size. Put shortly: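 DPX-2 reporter cells; 24h cpd, 37C; Luciferin-IPA 3uM final x3h; One-Glo 30 min RT; lumi read.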
Chain of Nuclear receptor subfamily 1 group I member 2 (Homo sapiens) (O75469 whole entry, looked up): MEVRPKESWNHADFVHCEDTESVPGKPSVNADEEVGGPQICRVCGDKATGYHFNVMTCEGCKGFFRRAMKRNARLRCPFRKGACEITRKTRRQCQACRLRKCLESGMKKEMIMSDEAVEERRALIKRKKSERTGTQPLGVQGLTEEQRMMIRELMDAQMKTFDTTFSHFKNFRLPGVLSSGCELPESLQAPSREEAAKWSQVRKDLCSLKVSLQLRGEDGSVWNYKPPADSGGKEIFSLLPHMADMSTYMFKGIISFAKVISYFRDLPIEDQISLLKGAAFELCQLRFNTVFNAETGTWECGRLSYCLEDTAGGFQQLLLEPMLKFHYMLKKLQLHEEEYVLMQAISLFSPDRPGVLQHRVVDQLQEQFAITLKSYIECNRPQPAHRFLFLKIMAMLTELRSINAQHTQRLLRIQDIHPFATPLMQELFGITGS
For assay [7] the target is unchanged. Put plainly: Human pregnane X receptor (PXR) activation by small molecules, qHTS assay (AID 1346985). Further: nearly all actives have a fitted effect of over 40% in size. Further: potency means the concentration at half of the fitted maximal effect. Put shortly:
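DPX-2 cells (HepG2 co-transfected with a PXR response element and a CYP3A4-promoter luciferase construct) were seeded at 2,000 per well, rested 5 hr at 37C, then exposed to DMSO-dissolved compounds for 24 hr. Activation was read as luciferase luminescence.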

Assay [8] has as its target Cytochrome P450 2C19 (Homo sapiens) (UniProt P33261). Description: Cytochrome P450 Family 2 Subfamily C Member 19 (CYP2C19) small molecule antagonists: luciferase reporter qHTS assay (AID 1671197). Further: nearly all actives have a fitted effect of over 65% in size. Further: potency means the concentration at half of the fitted maximal effect. The essentials: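 Quantitative high-throughput screen of the Tox21 library using CYP2C19 with proluciferin substrate. Reaction: NADPH regeneration, 37C, 1 h, after 10 min compound preincubation at room temperature. Readout: luminescence.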
A general note: In a reporter assay the amount or activity of a reporter protein is the signal.

In assay [9] the target is Cytochrome P450 2C9 (Homo sapiens) (UniProt P11712). Description: Cytochrome P450 Family 2 Subfamily C Member 9 (CYP2C9) small molecule antagonists: luciferase reporter qHTS assay (AID 1671198). Further: nearly all actives have a fitted effect of over 50% in size. Further: potency means the concentration at half of the fitted maximal effect. The essentials:
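P450-Glo proluciferin substrate with CYP2C9 enzyme; 10 min RT preincubation, then NADPH regeneration 1 h at 37C; luciferin detection reagent 20 min RT, luminescence in relative luminescence units.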

Assay [10] concerns the target Voltage-gated inwardly rectifying potassium channel KCNH2 (Homo sapiens) (UniProt Q12809). Put plainly: Human Ether-a-go-go-Related Gene (hERG) channel small molecule antagonists: fluorescence cell-based qHTS assay (AID 1671200).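 Further: hERG-expressing U2OS cells given a thallium stimulus after FluxOR II dye loading; series mostly up to about 77 µM; nearly all actives have a fitted effect of over 50% in size.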 The essentials: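 Thallium served as the potassium surrogate; its influx into dye-loaded U2OS cells carrying the channel was measured by fluorescence over 2 min.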

A short description of assay [11]: Caspase-3/7 induction in HepG2 cells by small molecules, qHTS cell viability counter screen (AID 1346981). Further: series mostly up to about 92 µM; nearly all actives have a fitted effect of over 30% in size. Put shortly: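 Counter screen for cytotoxicity: HepG2 exposed 16 hr to compounds, then CellTiter-Fluor viability signal (fluorescence, 1 hr reagent incubation).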
In assay [12] the target is Cytochrome P450 1A2 (Homo sapiens) (UniProt P05177). Put plainly: Cytochrome P450 Family 1 Subfamily A Member 2 (CYP1A2) small molecule antagonists: luciferase reporter qHTS assay (AID 1671199). Further: nearly all actives have a fitted effect of over 50% in size. Further: potency means the concentration at half of the fitted maximal effect. The essentials: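 Signal from luciferin formed by CYP1A2 from a proluciferin substrate is read as luminescence, expressed in relative luminescence units. Compounds sit with enzyme 10 min, NADPH-driven reaction runs 1 h, all at room temperature.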
Chain of Cytochrome P450 1A2 (Homo sapiens) (P05177 whole entry, looked up): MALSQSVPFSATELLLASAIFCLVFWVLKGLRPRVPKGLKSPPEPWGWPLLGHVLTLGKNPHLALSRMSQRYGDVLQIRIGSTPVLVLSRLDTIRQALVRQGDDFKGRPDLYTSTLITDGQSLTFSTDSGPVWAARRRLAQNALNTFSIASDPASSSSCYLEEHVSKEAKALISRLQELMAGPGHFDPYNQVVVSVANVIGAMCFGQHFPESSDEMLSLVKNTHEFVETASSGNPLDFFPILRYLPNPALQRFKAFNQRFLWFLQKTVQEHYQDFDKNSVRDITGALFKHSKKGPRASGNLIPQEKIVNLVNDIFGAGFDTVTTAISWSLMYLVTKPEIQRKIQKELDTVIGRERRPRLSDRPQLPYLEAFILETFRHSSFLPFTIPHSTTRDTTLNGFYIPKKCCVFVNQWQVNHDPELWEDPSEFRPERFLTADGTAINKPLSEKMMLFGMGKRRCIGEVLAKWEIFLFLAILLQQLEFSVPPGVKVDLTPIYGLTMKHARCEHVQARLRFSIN

Assay [13] concerns the target Nuclear receptor subfamily 1 group I member 2 (Homo sapiens) (UniProt O75469). Put plainly: Human pregnane X receptor (PXR) small molecule agonists, qHTS assay (AID 1346982). Further: nearly all actives have a fitted effect of over 35% in size. Put shortly:
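Luminescence (ONE-Glo, 30 min RT) after 24 hr compound exposure of PXR-Luc HepG2 cells; cells rested 5 hr post-plating in 5% charcoal-stripped FBS medium.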

In assay [14] the target is Cytochrome P450 2D6 (Homo sapiens) (UniProt P10635). Put plainly: Cytochrome P450 Family 2 Subfamily D Member 6 (CYP2D6) small molecule antagonists: luciferase reporter qHTS assay (AID 1671196). Put shortly:
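Inhibition of CYP2D6 was gauged by loss of luminescence, since light produced tracks the luciferin generated from a proluciferin substrate. A 10 min room-temperature preincubation preceded 1 h NADPH-supported turnover.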

The target of assay [15] is Cytochrome P450 3A4 (Homo sapiens) (UniProt P08684). Put plainly: Cytochrome P450 Family 3 Subfamily A Member 4 (CYP3A4) small molecule antagonists: luciferase reporter qHTS assay (AID 1671201). The essentials:
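Relative luminescence units after 20 min with luciferin detection reagent served as read-out. Beforehand, CYP3A4 turned over a proluciferin substrate for 1 h at room temperature with NADPH regeneration, following 10 min compound preincubation.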

Values without a mark were called inactive. Inconclusive results are not listed. Active and inactive are the calls of the source. The call rests on the fitted dose curve; in most records, active means well fitted curve in the direction sought with a large enough effect in the repeat runs; inconclusive means weak or mixed curves; inactive means no such curve, though single readings can be large; an effect the other way counts as inactive or inconclusive.
On the % scale 0 is the no-effect control and ±100 the full control effect.

Chain of Nuclear receptor subfamily 1 group I member 2 (Rattus norvegicus) (Q9R1A7 whole entry, looked up): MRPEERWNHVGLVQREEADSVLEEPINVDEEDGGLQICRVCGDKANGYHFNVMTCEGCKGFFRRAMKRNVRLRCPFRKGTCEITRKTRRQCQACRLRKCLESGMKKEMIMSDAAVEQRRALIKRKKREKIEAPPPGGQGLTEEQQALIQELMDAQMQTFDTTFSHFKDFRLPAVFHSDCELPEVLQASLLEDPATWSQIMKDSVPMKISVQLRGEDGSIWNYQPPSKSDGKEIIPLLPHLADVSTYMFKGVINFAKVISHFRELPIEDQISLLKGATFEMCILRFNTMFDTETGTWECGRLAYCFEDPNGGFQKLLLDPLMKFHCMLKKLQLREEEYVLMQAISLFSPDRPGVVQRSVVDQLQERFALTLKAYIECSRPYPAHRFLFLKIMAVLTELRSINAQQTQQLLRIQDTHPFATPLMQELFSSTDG
Chain of Cytochrome P450 2C9 (Homo sapiens) (P11712 whole entry, looked up): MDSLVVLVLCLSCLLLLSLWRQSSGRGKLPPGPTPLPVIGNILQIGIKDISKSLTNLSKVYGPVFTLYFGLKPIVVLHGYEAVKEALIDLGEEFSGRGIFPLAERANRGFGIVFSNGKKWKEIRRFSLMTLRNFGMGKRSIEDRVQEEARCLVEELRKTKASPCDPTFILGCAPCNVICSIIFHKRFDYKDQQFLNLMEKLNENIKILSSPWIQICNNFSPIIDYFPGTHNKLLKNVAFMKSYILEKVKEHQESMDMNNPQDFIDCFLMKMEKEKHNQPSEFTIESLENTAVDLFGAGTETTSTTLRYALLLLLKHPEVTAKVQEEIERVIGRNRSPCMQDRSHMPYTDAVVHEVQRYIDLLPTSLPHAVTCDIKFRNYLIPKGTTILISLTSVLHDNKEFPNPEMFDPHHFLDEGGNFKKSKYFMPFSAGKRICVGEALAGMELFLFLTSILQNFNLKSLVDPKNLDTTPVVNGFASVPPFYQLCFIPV
Chain of Cytochrome P450 2D6 (Homo sapiens) (P10635 whole entry, looked up): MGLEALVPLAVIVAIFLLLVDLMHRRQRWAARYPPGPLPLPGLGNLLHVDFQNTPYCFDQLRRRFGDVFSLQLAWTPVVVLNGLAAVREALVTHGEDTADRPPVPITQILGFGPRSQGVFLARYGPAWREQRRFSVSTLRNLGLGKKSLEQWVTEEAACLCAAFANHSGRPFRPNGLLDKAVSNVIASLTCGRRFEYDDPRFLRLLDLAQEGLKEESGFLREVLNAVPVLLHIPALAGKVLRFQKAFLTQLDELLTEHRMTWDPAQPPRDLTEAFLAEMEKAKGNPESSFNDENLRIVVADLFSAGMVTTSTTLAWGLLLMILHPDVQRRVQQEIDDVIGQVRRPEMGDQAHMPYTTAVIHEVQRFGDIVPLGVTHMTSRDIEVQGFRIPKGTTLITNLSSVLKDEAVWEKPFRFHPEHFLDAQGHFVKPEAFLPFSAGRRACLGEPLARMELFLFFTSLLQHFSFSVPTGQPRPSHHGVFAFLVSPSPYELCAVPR
Chain of Cytochrome P450 3A4 (Homo sapiens) (P08684 whole entry, looked up): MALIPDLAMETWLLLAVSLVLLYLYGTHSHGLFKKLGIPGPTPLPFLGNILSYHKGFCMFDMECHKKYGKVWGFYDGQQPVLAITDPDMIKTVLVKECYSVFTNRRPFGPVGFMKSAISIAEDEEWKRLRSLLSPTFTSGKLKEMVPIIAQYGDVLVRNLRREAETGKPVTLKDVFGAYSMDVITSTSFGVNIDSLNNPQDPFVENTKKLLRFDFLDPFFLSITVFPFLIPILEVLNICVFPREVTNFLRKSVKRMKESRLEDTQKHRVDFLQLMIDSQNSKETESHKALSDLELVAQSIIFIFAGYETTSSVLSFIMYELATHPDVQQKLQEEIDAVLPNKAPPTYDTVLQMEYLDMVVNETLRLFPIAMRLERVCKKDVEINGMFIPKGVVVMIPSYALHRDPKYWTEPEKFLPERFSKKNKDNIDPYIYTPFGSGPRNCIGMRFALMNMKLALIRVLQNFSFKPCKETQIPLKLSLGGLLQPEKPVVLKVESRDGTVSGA
Chain of Voltage-gated inwardly rectifying potassium channel KCNH2 (Homo sapiens) (Q12809 whole entry, looked up): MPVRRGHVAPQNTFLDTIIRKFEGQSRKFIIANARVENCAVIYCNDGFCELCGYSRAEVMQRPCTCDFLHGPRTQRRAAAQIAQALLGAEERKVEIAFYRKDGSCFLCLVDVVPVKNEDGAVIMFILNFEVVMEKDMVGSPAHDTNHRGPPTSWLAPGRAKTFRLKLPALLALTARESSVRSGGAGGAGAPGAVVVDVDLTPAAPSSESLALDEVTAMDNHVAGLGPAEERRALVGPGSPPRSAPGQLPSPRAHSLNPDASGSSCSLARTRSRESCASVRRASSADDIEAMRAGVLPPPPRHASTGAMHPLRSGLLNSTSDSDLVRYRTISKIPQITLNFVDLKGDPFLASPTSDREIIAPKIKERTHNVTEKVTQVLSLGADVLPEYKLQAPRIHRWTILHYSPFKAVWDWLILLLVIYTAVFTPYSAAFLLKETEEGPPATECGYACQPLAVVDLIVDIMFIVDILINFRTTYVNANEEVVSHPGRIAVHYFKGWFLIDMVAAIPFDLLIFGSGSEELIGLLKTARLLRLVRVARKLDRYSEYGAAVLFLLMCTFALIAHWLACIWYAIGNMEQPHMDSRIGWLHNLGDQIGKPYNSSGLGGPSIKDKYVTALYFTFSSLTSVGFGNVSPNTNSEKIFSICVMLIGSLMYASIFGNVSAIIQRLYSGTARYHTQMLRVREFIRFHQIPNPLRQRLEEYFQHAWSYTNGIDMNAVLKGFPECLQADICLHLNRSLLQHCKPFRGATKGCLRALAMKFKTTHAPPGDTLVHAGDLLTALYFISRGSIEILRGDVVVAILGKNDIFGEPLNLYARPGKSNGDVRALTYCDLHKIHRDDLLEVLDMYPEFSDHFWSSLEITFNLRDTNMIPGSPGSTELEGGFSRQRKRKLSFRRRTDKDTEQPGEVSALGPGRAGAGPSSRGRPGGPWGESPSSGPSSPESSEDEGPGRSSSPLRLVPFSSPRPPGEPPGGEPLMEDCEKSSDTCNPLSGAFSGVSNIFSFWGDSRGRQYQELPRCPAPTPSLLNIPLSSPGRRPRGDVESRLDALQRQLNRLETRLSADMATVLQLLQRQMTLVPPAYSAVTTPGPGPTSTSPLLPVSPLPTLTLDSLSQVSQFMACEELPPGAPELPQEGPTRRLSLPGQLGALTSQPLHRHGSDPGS
Chain of Cytochrome P450 2C19 (Homo sapiens) (P33261 whole entry, looked up): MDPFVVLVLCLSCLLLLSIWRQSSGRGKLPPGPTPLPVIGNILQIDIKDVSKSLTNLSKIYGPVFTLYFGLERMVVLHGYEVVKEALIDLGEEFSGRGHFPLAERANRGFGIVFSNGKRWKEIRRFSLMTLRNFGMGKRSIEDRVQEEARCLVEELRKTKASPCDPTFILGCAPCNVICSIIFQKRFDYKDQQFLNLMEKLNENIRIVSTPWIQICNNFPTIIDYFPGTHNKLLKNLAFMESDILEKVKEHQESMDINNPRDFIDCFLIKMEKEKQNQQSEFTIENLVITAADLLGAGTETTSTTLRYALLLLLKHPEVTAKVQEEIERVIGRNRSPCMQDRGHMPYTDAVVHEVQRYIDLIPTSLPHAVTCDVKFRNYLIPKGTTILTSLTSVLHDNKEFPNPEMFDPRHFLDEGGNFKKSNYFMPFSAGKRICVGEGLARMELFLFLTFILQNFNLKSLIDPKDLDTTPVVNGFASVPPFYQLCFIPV

Consider `c1ccc2sc(SN3CCOCC3)nc2c1`, for which the Potency result in assay [1], in assay [3], in [6] and in assay [10] was “inactive” in each case. For the same compound, the compound was called inactive in assay [2] and in [4]. In addition, the Potency in assay [5] was 28.2 µM (active); in [7], 10 µM (active); in assay [8] it was 17.4 µM (active); in [9], 17.4 µM (active).

For the compound `NC(=O)N1c2ccccc2CC(=O)c2ccccc21`, the Potency entry in [1], in assay [11], in assay [9] and in assay [10] was “inactive” each time. Moreover, the result in assay [2] and in assay [4] was inactive. In assay [5], the max activation was -3.02%. The Potency in [12] was 3.23 µM (active).

In the case of `CCN1C=CN(C)C1C` (stereo not drawn), the Potency entry in assay [1], in assay [13], in [14], in assay [8], in assay [9] and in assay [12] was “inactive” each time. Also, the Potency entry in [10] and in assay [15] was “inactive” throughout. In addition, the result in [2] and in assay [4] was inactive.

For the compound `CCCCOCCOC(=O)CCCCCCCCC(=O)OCCOCCCC`, the Potency result in assay [1], in assay [3], in [11], in [13], in [14] and in assay [15] was “inactive” throughout. The call in assay [4] was inactive. The Potency in assay [8] is 31.7 µM (active); in [9], 35.6 µM (active).

On to `Clc1cc(Cl)cc(Cl)c1`, for which the Potency result in assay [1], in [3], in assay [13], in assay [14], in [9] and in assay [12] was “inactive” each time. In addition, the Potency result in assay [10] and in [15] was “inactive” throughout. Also, the result in [2] and in assay [4] was inactive.

In the case of `C=C(C)C(=O)OCCOCCOCCOCCOC(=O)C(=C)C`, the Potency entry in [1], in [3], in assay [11], in assay [13] and in assay [14] was “inactive” throughout. Moreover, the outcome in assay [4] was inactive. Besides, the values for the Potency in assay [8], in [9] and in [12] were 71 µM (active), 63.3 µM (active) and 63.3 µM (active), respectively.

Regarding `Cc1c(N)c(=O)n(-c2ccccc2)n1C`, the Potency result in assay [1], in assay [3] and in [10] was “inactive” each time. The compound was classed as inactive in assay [2] and in assay [4].

`C[N+]1(C)[C@@H]2CC(OC(=O)[C@H](CO)c3ccccc3)C[C@H]1[C@@H]1O[C@@H]12` (stereo partly drawn): the Potency result in assay [1], in assay [3], in assay [6], in assay [7], in assay [14] and in [8] was “inactive” throughout. Also, the Potency result in assay [12], in assay [10] and in [15] was “inactive” each time. Further, the outcome in [2] and in [4] was inactive. Moreover, the max activation in assay [5] was -0.815%.

As for `CC1(C)[C@@H]2CC[C@@]1(C)[C@H](O)C2`, the Potency result in assay [1], in assay [3], in assay [14], in [8], in assay [9] and in assay [12] was “inactive” throughout. In addition, the Potency result in [10] and in [15] was “inactive” in each case. For the same compound, the outcome in assay [2] and in assay [4] was inactive.

Consider `Cc1onc(-c2c(Cl)cccc2Cl)c1C(=O)Cl`, for which the Potency result in [1], in assay [14] and in [12] was “inactive” throughout. Also, the compound was classed as inactive in [2] and in [4]. Besides, the Potency in assay [8] was 21.9 µM (active); in [9] it was 17.4 µM (active).

Take `Nc1ccn([C@@H]2O[C@H](CO)[C@@H](O)C2(F)F)c(=O)n1`: the Potency entry in assay [1], in assay [11], in [6], in assay [7], in [14] and in assay [8] was “inactive” throughout. In addition, the Potency result in assay [9], in assay [12], in assay [10] and in [15] was “inactive” in each case. Besides, the compound was called inactive in assay [2] and in assay [4]. Also, the max activation in [5] was -12%.
